Shown are actives, neighbours in structure and some others; about 2.3% of the full set was active somewhere.
Nrf2 block: Nrf2 qHTS screen for inhibitors | A549 ARE-Fluc reporter, luciferase luminescence, 18-24 h | Potency, µM (top dose mostly 46 µM), for inactives: at the highest dose activity change, negative = inhibition, usual class: inhibitors | 360,000 compounds, 2.1% hits; note: potency is the fitted concentration of half-maximal effect; % is set by controls: 0 for no effect and ±100 for the full control effect; nearly all actives have a fitted effect of over 60% in size
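In this cell-based qHTS, ARE-driven firefly luciferase in A549 cells reports Nrf2 activity; the luminescent signal after BugLite lysis is the measured value, with a prior CellTiter-Fluor read for cell health.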
Giardia killer: Small Molecules that selectively kill Giardia lamblia: qHTS; AID 540267, 2011; Giardia lamblia trophozoite viability; activity change, % at 7.66 µM, hits read low; 340,000 compounds, 0.15% hits; in the data active = activity change below about -80%; inconclusive = between about -30% and that limit;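 note: parasites exposed to compound for two days anaerobically before the ATP read; % is set by controls: 0 for no effect and ±100 for the full control effect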
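Anaerobic 48 hrs incubation at 37 deg C of 100 trophozoites/well with test compounds; ATPLite 1-Step luminescence, 15-30 min RT, reports cellular ATP as viability.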
Anesthetic bind: qHTS Assay for Identification of Novel General Anesthetics | Potency, µM (top dose mostly 77.5 µM), without a hit: top-dose activity change, negative = displacement, hits mostly inhibitors | apoferritin/1-aminoanthracene competitive binding, fluorescence | 350,000 compounds, 0.074% hits | Ferritin light chain (Equus caballus), P02791; note: potency is the fitted concentration of half-maximal effect; % is set by controls: 0 for no effect and ±100 for the full control effect; nearly all actives have a fitted effect of over 20% in size
Target sequence (P02791 2-175 limits assumed): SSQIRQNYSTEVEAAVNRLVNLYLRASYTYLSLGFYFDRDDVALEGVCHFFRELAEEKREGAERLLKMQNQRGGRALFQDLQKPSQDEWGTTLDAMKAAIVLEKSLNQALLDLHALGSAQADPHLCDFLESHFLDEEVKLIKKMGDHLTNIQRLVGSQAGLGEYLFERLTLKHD
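Concentration-response curves derived by four-parameter Hill fitting of normalized fluorescence, where compounds displaced 1-AMA from 10 uM horse apoferritin following a brief 10 min room-temperature incubation; propofol titration acted as positive control.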
A549 tox-1: Nrf2 qHTS screen for inhibitors: counterscreen for cytotoxicity. A549 ARE-Fluc cells, CellTiter-Fluor viability, 18-24 h. Potency, µM (series often up to 46 µM), without a hit: top-dose activity change, negative = cytotoxicity, hits mostly inhibitors. 390,000 compounds, 0.16% hits. AID 504648, 2011; note: potency is the fitted concentration of half-maximal effect; % is set by controls: 0 for no effect and ±100 for the full control effect
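Cytotoxicity counterscreen: CellTiter-Fluor fluorescence was measured in A549 ARE_Fluc cells after 18-24 h of compound exposure in a concentration series. The subsequent BugLite luminescent read reports ARE-luciferase activity.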
IDH1 R132H inh: qHTS for Inhibitors of mutant isocitrate dehydrogenase 1 (IDH1): qHTS; 390,000 compounds, 0.093% hits; Potency, µM (top dose mostly 76.6 µM), inactives show at the highest dose activity change, negative = inhibition, usual class: inhibitors; AID 602179, 2012; IDH1-R132H enzyme, NADPH consumption, diaphorase/resazurin fluorescence; note: potency is the fitted concentration of half-maximal effect; % is set by controls: 0 for no effect and ±100 for the full control effect; nearly all actives have a fitted effect of over 65% in size
Target sequence (O75874 whole entry R132H, stated change not applied): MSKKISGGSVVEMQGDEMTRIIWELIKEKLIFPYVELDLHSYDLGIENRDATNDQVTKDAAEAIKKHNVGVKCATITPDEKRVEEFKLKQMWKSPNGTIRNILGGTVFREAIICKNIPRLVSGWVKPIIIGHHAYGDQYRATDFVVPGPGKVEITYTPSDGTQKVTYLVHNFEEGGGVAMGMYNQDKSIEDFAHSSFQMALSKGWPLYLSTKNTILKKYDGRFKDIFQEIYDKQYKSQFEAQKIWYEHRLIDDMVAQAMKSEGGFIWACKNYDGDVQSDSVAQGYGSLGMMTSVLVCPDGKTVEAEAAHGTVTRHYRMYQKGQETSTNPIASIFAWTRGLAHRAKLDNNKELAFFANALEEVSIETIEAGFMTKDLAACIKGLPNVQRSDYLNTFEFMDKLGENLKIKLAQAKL
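IDH1-R132H (0.5 ug/mL) preincubated 30 min with compound, then NADPH (0.016 mM) and alpha-KG (2 mM) added; 80 min at RT, pH 7.5. Remaining NADPH coupled via diaphorase/resazurin to fluorescence (540/590 nm); concentration-response curves normalized to no-enzyme control.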
Nrf2 ARE act: qHTS of Nrf2 Activators; AREc32 ARE-luciferase reporter (MCF7-derived line), luminescence, 24 h; Potency, µM (highest dose often 46.1 µM), for the others: top-dose activation, most hits filed as activators; 410,000 compounds, 0.31% hits; note: potency is the fitted concentration of half-maximal effect; % of control where 0% means no effect; nearly all actives have a fitted effect of over 65% in size
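Cells of the AREc32 ARE-luciferase line are plated in OPTI-MEM containing 5% FBS and left overnight at 37 deg C. Compounds are pinned in, incubation continues 24 hr, and firefly luciferase signal is then measured.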
FLuc enzyme inh: Nrf2 qHTS screen for inhibitors: Purified Fluc Biochemical Counterscreen for Hit Validation | Potency, µM (top dose mostly 57.5 µM), for the others: at the highest dose activity change, negative = inhibition, hits mostly inhibitors | shares compounds with Nrf2 block | 1,400 compounds, 4% hits | purified firefly luciferase, luminescence inhibition; note: potency is the fitted concentration of half-maximal effect; % is set by controls: 0 for no effect and ±100 for the full control effect; nearly all actives have a fitted effect of over 65% in size
A549 tox-2: Nrf2 qHTS screen for inhibitors: A549 ARE-Fluc Cytotoxicity Counterscreen for Hit Validation. shares compounds with Nrf2 block. A549 ARE-Fluc cells, cytotoxicity counterscreen. Potency, µM (titrated, usually from 46.1 µM), inactives show top-dose activity change, negative = cytotoxicity, usual class: inhibitors. 1,400 compounds, 2% hits;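 note: potency is the fitted concentration of half-maximal effect; cells exposed to compounds for 18 to 24 hours; % is set by controls: 0 for no effect and ±100 for the full control effect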
ARE-Fluc inh: Nrf2 qHTS screen for inhibitors: Nrf2 A549 ARE-Fluc Confirmation Assay for Hit Validation. shares compounds with Nrf2 block. A549 ARE-firefly luciferase reporter, luminescence. Potency, µM (top dose mostly 46.1 µM), without a hit: at the top dose activity change, negative = inhibition, most hits filed as inhibitors. 1,400 compounds, 74% hits. AID 720524, 2013; note: potency is the fitted concentration of half-maximal effect; % is set by controls: 0 for no effect and ±100 for the full control effect; nearly all actives have a fitted effect of over 65% in size
The depositor's hits bear a star; u = inconclusive; x = no result given; [ ] = remark or other dose. Unless noted, calls come from the whole dose curve; as a rule, active = well fitted curve in the direction sought with a large enough effect; inconclusive = small, poorly fitted or top-dose-only effect, or another doubt; inactive = no such curve, though single readings can be large; an effect the other way counts as inactive or inconclusive.

SMILES | Nrf2 block | Giardia killer | Anesthetic bind | A549 tox-1 | IDH1 R132H inh | Nrf2 ARE act | FLuc enzyme inh | A549 tox-2 | ARE-Fluc inh
Cc1cccc(CNC(=O)Cn2nc(C)n3c(cc4cc(F)ccc43)c2=O)c1 | 3% | x | -6% | 2% | -8% | -1% | x | x | x
COc1ccc(-c2cc(C(F)(F)F)c(C#N)c(SCC(=O)O)n2)cc1 | -7% | -4 | 1% | -11% | 3% | 3% | x | x | x
Cc1ccc(-n2nnnc2-c2cnc3ccc(Cl)cc3c2-c2ccccc2)cc1 | u | -6 | -14% | -26% | 3% | -1% | x | x | x
Cc1cccc(NC(=O)CSc2nc3ccccc3c(=O)n2C)c1C | x | x | x | x | -3% | -1% | x | x | x
O=C(NCc1nnc(SCC(=O)N2CCCc3ccccc32)n1-c1ccccc1)c1cccc2ccccc12 | 2.6µM* | -4 | 7% | -11% | 1% | 0% | -1% | -18% | 10µM*
COc1cc(/C=C(/C#N)c2ccc(C)cc2)ccc1Oc1ccc([N+](=O)[O-])cn1 | 2.9µM* | -1 | -9% | -2% | 1% | 0% | -12% | 3% | u
COc1cc(C(=O)OC(C)C(=O)NC2CCCCC2C)c([N+](=O)[O-])cc1OC (stereo unspecified) | u | -1 | x | -10% | 2% | 0% | x | x | x
CCOC(=O)CCN1C(=O)[C@H]2[C@H]3[C@H](O)[C@H](O)C/C(=N/OC/C=C(\C)CCC=C(C)C)[C@@H]3CC[C@@H]2C1=O | x | x | 2%[15.3 µM] | x | x | x | x | x | x
CC(C)(C)c1ccc(-c2nc(SCCOc3ccc(Cl)cc3)n3[nH]c(=O)cc3n2)cc1 | u | x | u | 6% | 0% | 6% | x | x | x
O=C(CC[C@H]1O[C@@H](n2cnc3c(NC(=O)c4ccccc4)ncnc32)[C@H](O)[C@@H]1O)NCC1CCCCC1 | x | x | x | x | x | 0% | x | x | x
S=C(NCCCc1cnc[nH]1)NCCCN(CCc1ccccc1)c1ccc(Br)cn1 | 0% | -5 | x | -15% | x | x | x | x | x
Cc1cc(C)cc(N(CC(=O)NCc2ccccc2Cl)S(=O)(=O)c2c(C)noc2C)c1 | -4% | x | -1% | 2% | -2% | 1% | x | x | x
CN(C)c1cc[n+](CC(=O)Nc2ccc(Cl)c([N+](=O)[O-])c2)cc1 | 4.6µM* | 1 | -9% | -3% | -13% | 0% | 0% | -5% | 8.2µM*
O=S(=O)(c1ccc2c(c1)OCCO2)N1CCN(c2ncnc3sccc23)CC1 | 2.3µM* | 13 | -8% | -29% | -4% | 9% | 0% | 2% | x
CC(=O)c1ccc(OC2(C)CCN(Cc3ccc4c(c3)OCCO4)C2)cc1 (stereo unspecified) | x | x | x | x | x | 4% | x | x | x
Cc1cc(C)cc(NS(=O)(=O)c2ccc3c(c2)c(=O)n(C)c(=O)n3C)c1 | 8.2µM* | 7 | u | -22% | 2% | -1% | 2% | -13% | 7.3µM*
O=C(NNC(=O)c1ccccc1[N+](=O)[O-])c1ccc(NS(=O)(=O)c2cccs2)cc1 | 5% | 4 | -9% | 0% | -4% | 0% | x | x | x
CSc1ccc(CCNc2ncnc3onc(-c4ccc(Cl)cc4)c23)cc1 | 9.2µM* | x | 43% | 3% | -9% | 0% | 2% | -3% | u
COc1ccccc1-c1noc(CCC(=O)N2CCN(c3cc(C)ccc3C)CC2)n1 | 4.6µM* | 1 | x | u | 1% | 4% | 3% | 0% | -25%
c1ccc(Nc2nc(-c3ccccc3)c(-c3ccccc3)s2)cc1 | 1% | -5 | x | -6% | x | x | x | x | x
COc1ccc(C(=O)C/C(=C\C(=O)c2ccc(C)cc2)c2ccccc2)cc1 | 2.6µM* | -16 | u | u | 4% | 0% | 0% | -27% | 12µM*
COc1ccc(Cl)cc1C(=O)NNC(=O)c1cccc([N+](=O)[O-])c1 | -3% | 0 | -2% | 0% | -1% | 19% | x | x | x
Nc1cc[n+](CC(=O)c2ccc3c(c2)OCCO3)cc1 | 2.1µM* | 5 | 9% | u | 5% | -1% | -4% | u | 5.8µM*
COc1ccc(/C=N/OCC(=O)Nc2cc(C)on2)cc1OC | 1% | -1 | -2% | -3% | 1% | 0% | x | x | x
O=[N+]([O-])c1cc(Cl)cc2c1nc(NCCO)c1ccccc12 | 1.3µM* | -15 | -7% | u | 0% | 8.9µM* | -1% | u | 0.73µM*
CCOC(=O)c1ccc(N2C(=O)c3[nH]nc(-c4ccc(OC)cc4)c3C2c2cccc(O)c2)cc1 (stereo unspecified) | u | x | -22% | -28% | 11% | -4% | x | x | x
COC(=O)CCn1nnc(-c2ccc(C(C)C)cc2)n1 | 0.52µM* | -6 | -5% | -1% | 20% | -2% | 11µM* | -1% | 0.58µM*
COc1ccc2[nH]c3c(c2c1)CCN1C(=O)C(CC(=O)NCc2cccc(C(F)(F)F)c2)C[C@H](C(=O)N2CCCCC2)[C@@]31CCc1ccccc1 (stereo partly specified) | 6.5µM* | -2 | x | -17% | -5% | 0% | -2% | -27% | 21µM*
COc1ccc(-c2nc(Cn3c(SCc4ccccc4F)nc4cccnc43)c(C)o2)cc1 | u | x | -3% | -25% | 8% | -1% | x | x | x

Screens: PubChem, National Center for Advancing Translational Sciences (NCATS)
